As usually defined, the AC50 is the concentration giving half of the maximal activity seen.

Activity calls are given as the source filed them. The calls were made as follows: active = hit-call score of the fitted dose curve at least 0.9, where 1 is the maximum; inactive = score below 0.9.

Read-out in the experiment: Keratin 19 (KRT19), KRT19 (gene 3880)
The experiment can be described thus: LTEA_HepaRG_KRT19: Life Technologies and Expression Analysis (LTEA) Assay for Keratin 19 (KRT19) using HepaRG (AID 2283512). Conditions: mRNA level, 48 h; actives raise or lower the signal. The protocol: LTEA_HepaRG is a cell based, multiplexed-readout assay that uses HepaRG, a human liver cell line, with measurements taken at 48 hours after chemical dosing on a 96-well plate.LTEA_HepaRG_KRT19 is one of 102 assay component(s) measured in the LTEA HepaRG cell culture assay. It is a marker of Cell proliferation, survival, death.Data from the assay component LTEA_HepaRG_KRT19 was analyzed into 1 endpoint. This assay endpoint, LTEA_HepaRG_KRT19, was analyzed with bidirectional fitting relative to DMSO as the negative control and baseline of activity. Using a type of inducible reporter, measures of mRNA induction for gain or loss-of-signal activity can be used to understand regulation of transcription factor activity. To generalize the intended target to other relatable targets, this assay endpoint is annotated to the filaments intended target family, where the subfamily is keratin.
A total of 1060 chemcials from the ToxCast library were tested in eight-point concentration-response experiments. Cell culture and cytotoxicity assays were conducted at Thermo Fisher Scientific's Custom Services facility (Madison, WI). A single lot of human HepaRG cells (Thermo Fisher Scientific, Frederick, MD) was used for the cell culture experiments. 96-well format collagen type I coated plates of human HepaRG cells were prepared using established methods. Briefly, cryopreserved HepaRG cells were thawed, plated at a density of approximately 100,000 cells/well in HepaRG Thaw, Plate, and General Purpose media (HPRG770, Thermo Fisher Scientific), and incubated for 48 hours. 0.5% DMSO was selected as vehicle control to balance the requisite need of DMSO in HepaRG cultures to maintain differentiation (for example, baseline metabolism, proportions of hepatocytes vs. cholangiocytes), while enabling further hepatic receptor pathway activation (for example, PXR and CAR) in response to chemical exposure. 48 hours after plating, the culture medium was replaced with HepaRG Serum-Free Incudtion Media. Cells were exposed to each test chemical in duplicate and maintained in CO2 incubators for another 48 hours. Chemical plates were thawed to room temperature and 200x concentrations of treatment groups were prepared. 8-point conentration-reponse curves were made with the highest exposure at 100 uM, followed by half-log dilutions, all in 0.5% DMSO. Each test plate contained variouse controls, induction positive controls (1mM phenobarbital), cytotoxicity positive controls ([…] aflatoxin B1), vehicle controls (0.5% DMSO), and total lysis controls (0.5% DMSO). Cell morphology images were taken using an Essen IncuCyte FLR automated microscope, with six 96-well plates imaged in about 24 minutes. Images were captured and exported and JPEG files. Spent culture media was transfered to black-well plates for the LDH assay, and remaining media was sorted at -80 C for later use. Cells were treated with RLT buffer and frozen until shipped for gene expression analysis. Total RNA was isolated from the cell suspension in 75 uL of Buffer RLT (Qiagen, Germantown, MD 20874) by Quintiles/Expression Analysis (Durham, NC) using a custom isolation procedure. Total RNA from each plate well was transferred to a preamplification plate. Fluidigm's 96.96 Dynamic ArrayTM (Fluidigm, Amsterdam, the Netherlands) technology was used for gene expression analyses by quantitative reverse transcription polymerase chain reaction (qRT-PCR, performed by Quintiles/Expression Analysis, Durham, NC)89. Standard TaqManTM Assays (Applied Biosystems/ThermoFisher Scientific, Foster City, CA) were used to assess the expression of 93 genes selected based on their selectivity and sensitivity to important hepatic receptors known to be modulated by environmental chemicals; importance in human hepatocyte functionality; and hepatotoxicity. […]
For `CC(C)(C)CC(C)(C)c1ccc(O)c(-n2nc3ccccc3n2)c1`, the outcome was inactive. On the same count and under the same terms, for `CCCCC(CC)COC(=O)CCCCC(=O)OCc1ccccc1` (stereo not given) the value was “inactive”. The same measure, in the same setting: the value for `CCCOc1sc(C(=O)N2CCC(c3cc(CN)ccc3F)CC2)c(C)c1Br` was “inactive”. As for `CCC(=C(c1ccc(O)cc1)c1ccc(OCCN(C)C)cc1)c1ccccc1`, the molecule was called inactive. Same read-out and setting: for `CCCCCCCCCCCCc1ccccc1S(=O)(=O)O` the value was “inactive”; for `CCOC(=O)CC(O)(CC(=O)OCC)C(=O)OCC`, “inactive”. For the molecule `CC(C)(C)c1ccc(O)c(C(C)(C)C)c1`, the call was inactive. Still for that read-out and setting: for `CCCCOCCO` the value was “inactive”; for `N#C[C@@H]1CC(F)(F)CN1C(=O)CNC1CC2CCC(C1)N2c1ncccn1` (stereo not given in full), “inactive”.

`Cc1oc(-c2ccccc2)nc1CCOc1ccc(C[C@H](Nc2ccccc2C(=O)c2ccccc2)C(=O)O)cc1`: the AC50 was 13.2 µM (active). On to `CCCCCCCCC(=O)O`, for which the outcome was inactive. Regarding `CC[C@H](C)[C@@H](C(=O)O)n1sc2ccccc2c1=O`, the molecule was called inactive. Still for that read-out and setting: the value for `CC(=O)NC1(c2cccc(F)c2)CCN(CC[C@@]2(c3ccc(Cl)c(Cl)c3)CN(c3ccccc3)C(=O)CO2)CC1` was “inactive”. `CCN(CC)CCNc1ccc(CNC=O)c2sc3ccc(OC)cc3c(=O)c12`: the AC50 was 12.7 µM (active). The same measure, in the same setting: the value for `Cc1cc(CCN2CCN(c3nsc4ccccc34)CC2)cc2c1NC(=O)CC2(C)C` was 50 µM (active). `COC(=O)CCCCC(=O)OC`: the outcome was inactive. Same read-out and setting: for `CC(O)CO` (stereo not given) the value was “inactive”. As to `O=C(O)Cc1cc(I)c(Oc2cc(I)c(O)c(I)c2)c(I)c1`, the AC50 was 0.0526 µM (active).

Regarding `NC(=O)N(O)[C@@H]1C=C[C@H](Oc2cccc(Oc3ccc(F)cc3)c2)C1`, the molecule was classed as inactive. Take `CCCCCCCCCCCCN1CCCC1=O`: the result was inactive. Still for that read-out and setting: the value for `C[C@@H]1C[C@H]2[C@@H]3CCC4=CC(=O)C=C[C@]4(C)[C@@]3(F)[C@@H](O)C[C@]2(C)[C@@]1(O)C(=O)COP(=O)(O)O` was “inactive”.

Turning to `ClC1=C(Cl)C(Cl)(Cl)C(Cl)=C1Cl`, the result was inactive. On the same count and under the same terms, the value for `CCC(C)(C)C1CCC(O)CC1` (stereo not given) was “inactive”; that for `CC(=O)CC(C)(C)O` was “inactive”. As for `NC(=O)N1C(=O)C(C(=O)c2cc(Cl)cs2)c2cc(F)c(Cl)cc21` (stereo not given), the AC50 is 13.2 µM (active). With `OC1CCC(C2CCCCC2)CC1` (stereo not given), the outcome was inactive. Regarding `CC(C)(C)c1cc(C(C)(C)C)c(O)c(C(C)(C)C)c1`, the outcome was inactive. With `CN1CCN(c2ccccc2/C=C2\SCCN(c3ccc(Cl)c(Cl)c3)C2=O)CC1`, the AC50 is 12.4 µM (active). In the case of `COCC(C)O` (stereo not given), the molecule was classed as inactive.

Regarding `CC[C@H](c1ccc(O)cc1)[C@@H](CC)c1ccc(O)cc1`, the AC50 is 90.8 µM (active).

With `Cc1cc(C)c(O)c(C)c1`, the result was inactive.

Regarding `Nc1cccc2c(N)cccc12`, the AC50 was 22.6 µM (active). For `CCCCCCCCCCCCCCCS(=O)(=O)Oc1ccccc1`, the call was inactive. Consider `CCCCCCCC(=O)O`, for which the molecule was classed as inactive. On the same count and under the same terms, for `c1ccc2c(c1)Cc1ccccc1-2` the value was “inactive”. `CCc1nn(C2CCCCC2)c2cc(C3(C#N)CCC(C(=O)O)CC3)ccc12` (stereo not given): the AC50 is 90.5 µM (active).

Regarding `c1ccc2c(c1)ccc1ccccc12`, the outcome was inactive. As to `CCCOC(=O)c1ccc(O)cc1`, the outcome was inactive.

Regarding `COCC(C)OCC(C)O` (stereo not given), the outcome was inactive. In the case of `OCCC(F)(F)C(F)(F)C(F)(F)C(F)(F)C(F)(F)C(F)(F)C(F)(F)C(F)(F)F`, the molecule was classed as inactive.

The values are drawn from PubChem BioAssay (EPA / NIEHS).
